# Mtb bLac sens: beta-lactam sensitization of Mtb H37Rv, H37Rv. M. tuberculosis H37Rv growth with meropenem, percent inhibition. inhibition, % at 25 µM. 330,000 compounds, 0.27% hits. AID 434955, 2010; call rule not given here;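 further: growth measured after seven days incubation then overnight dye step; 0% = bacteria only wells and 100% = bacteria with antibiotic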
# RecA splice inh: Mtb RecA intein splicing inhibitors, primary screen, biochemical, fluorescence, HTS. cell-free RecA intein splicing. AID 2221, 2009. 290,000 compounds, 0.75% hits. inhibition, % (concentration not given with the values); in the data active means inhibition above about 30%; inconclusive means no clear call, values can overlap the other calls;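 further: 0% = vehicle wells and 100% = reference inhibitor control wells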
# Target sequence (P9WHJ3 whole entry, looked up, canonical isoform): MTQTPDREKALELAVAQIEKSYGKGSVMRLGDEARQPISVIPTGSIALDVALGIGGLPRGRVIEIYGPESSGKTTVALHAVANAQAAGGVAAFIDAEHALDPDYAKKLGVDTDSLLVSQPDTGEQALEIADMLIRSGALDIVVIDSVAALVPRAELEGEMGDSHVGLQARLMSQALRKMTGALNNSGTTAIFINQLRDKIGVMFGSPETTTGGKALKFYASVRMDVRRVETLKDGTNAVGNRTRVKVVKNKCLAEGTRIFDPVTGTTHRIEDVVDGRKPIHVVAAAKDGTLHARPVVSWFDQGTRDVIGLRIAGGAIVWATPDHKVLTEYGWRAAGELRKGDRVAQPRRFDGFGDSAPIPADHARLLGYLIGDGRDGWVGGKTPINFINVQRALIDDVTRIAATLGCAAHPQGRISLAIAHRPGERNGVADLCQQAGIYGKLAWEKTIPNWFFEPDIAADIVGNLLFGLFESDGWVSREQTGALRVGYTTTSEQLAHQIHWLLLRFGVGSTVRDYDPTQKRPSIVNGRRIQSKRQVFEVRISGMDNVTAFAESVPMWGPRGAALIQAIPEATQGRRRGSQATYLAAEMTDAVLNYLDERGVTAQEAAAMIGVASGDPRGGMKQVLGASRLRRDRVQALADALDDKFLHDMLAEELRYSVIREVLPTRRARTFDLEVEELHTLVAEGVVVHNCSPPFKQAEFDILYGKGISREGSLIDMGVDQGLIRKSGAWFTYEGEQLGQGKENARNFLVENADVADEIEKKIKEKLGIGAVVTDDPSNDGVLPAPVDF
# PfHsp40 yeast: rescue of yeast from PfHsp40 toxicity, primary screen, S. cerevisiae, ATP luminescence; growth rescue, % at 12.5 µM; AID 504582, 2011; S. cerevisiae expressing PfHsp40, growth rescue; 340,000 compounds, 0.68% hits; in the data active means growth rescue above about 28%, passing the limit was not always enough; inconclusive means no clear call, values can overlap the other calls;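 further: yeast W303a lacking pdr1 and pdr3 grown in galactose medium; growth measured after three days at 30 °C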
# Mtb hypoxia rep: PubChem AID 1159583; M. tuberculosis hypoxia-regulated fluorescent reporter, fluorescence; fluorescence inhibition, % (test concentration not listed); 300,000 compounds, 0.1% hits; in the data active means fluorescence inhibition mostly above about 23%, no sharp cut-off; inactive means mostly below about 17%
# CCHFV vOTU inh: CCHFV vOTU protease inhibitors, primary screen, biochemical, Pep-AMC substrate, fluorescence; AID 651958, 2012; Crimean-Congo hemorrhagic fever virus L polyprotein viral ovarian tumor (vOTU) protease …; inhibition, % at 11.5 µM; 370,000 compounds, 0.55% hits; in the data active means inhibition above about 30%; further: 0% = vehicle wells with enzyme and 100% = no enzyme wells
# * marks the source's active call; other numbers are inactive results; u = inconclusive; x = no result shown. In the library only some 1.7% were active in any assay of this set; here they are far more common.
SMILES,Mtb bLac sens,RecA splice inh,PfHsp40 yeast,Mtb hypoxia rep,CCHFV vOTU inh
O=C(COC(=O)c1cc(F)c(F)cc1Cl)NC1CC1,64.6,-1.2,-0.5,10.7,7.0
COc1cccc(C2Oc3ccc(OC)cc3C(=O)C2OC(=O)Nc2cc(OC)c(OC)c(OC)c2)c1 (stereo unspecified),x,x,x,-2.1,x
O=C(C=Cc1ccccc1)Nc1ccc(NC(=O)c2ccco2)cc1,x,x,x,0.4,x
O=C1c2ccccc2CCCC12N=NCC2c1cccc2ccccc12 (stereo unspecified),-9.5,21.7,108.6*,13.6,0.7
CCCCCCC[C@@H](C/C=C/CCC(=O)O)OC,3.2,x,-0.1,-5.4,-1.6
CCC(Oc1ccc(Br)cc1Cl)C(=O)Nc1nnc(C2CC2)s1 (stereo unspecified),-14.0,0.3,60.1*,1.2,5.6
COc1cc(C=Nn2cnc3c(sc4nc(C)cc(C)c43)c2=O)ccc1O,x,x,x,-4.9,x
CCOC(=O)c1nnc(-c2cccs2)nc1Oc1ccccc1C(=O)OC,-4.6,10.2,-1.5,12.3,15.7
CCC(=O)Nc1ccc(C(C)=NNC(=O)c2c(Br)c(C)nn2C)cc1,x,x,x,4.1,x
O=C(/C=C/NCc1cccnc1)c1ccc(-c2ccccc2)cc1,1.5,1.8,114.5*,-0.1,6.5
O=C(NN=C/C=C/c1ccco1)C1COc2ccccc2O1 (stereo unspecified),x,x,x,12.4,x
N#Cc1ncc(-c2ccc3c(c2)OCCOCCOCCOCCO3)nc1C#N,100.0,35.6*,-1.4,16.0,4.9
C=CCN1C(=O)/C(=C/C(=O)OC)SC1=NNC(=O)c1ccccc1,x,x,x,19.6,x
COc1cc(C2C3C(C)N(C)C(=O)N(C)C3N(C)C(=O)N2C)ccc1O (stereo unspecified),4.1,-1.6,51.5*,5.2,-1.1
COc1ccc(NC(=O)CSc2ccc(-c3ccccn3)nn2)cc1OC,71.7,-3.4,215.2*,3.4,6.6
CC(C)c1ccc(NC(=S)Nc2ccc(OC(F)(F)F)cc2)cc1,45.6,-0.8,-2.5,18.9,-6.3
CCOC(=O)[C@@H]1[C@H]2COc3ccccc3[C@H]2N2C(=O)N(c3ccc(C(F)(F)F)cc3)C(=O)[C@]12C,91.8,3.3,92.2*,x,16.8
O=C(O)COc1ccccc1C(Nc1cccnc1)c1cc(Cl)c2cccnc2c1O (stereo unspecified),x,40.9*,106.1*,18.5,x
CCC(=O)c1c(O)n(C2CCCCCC2)c(=O)[nH]c1=O,64.0,1.5,80.7*,10.6,-6.4
Cc1cccc(N2CC(C(=O)OCC(=O)c3ccc(OC(=O)c4cccs4)cc3)CC2=O)c1C (stereo unspecified),1.3,35.7*,0.5,5.1,1.6
CCOC(=O)NN=Cc1ccc(N(CC)CC)cc1O,x,x,x,8.7,x
O=C1C=C(c2ccc(C(=O)O)cc2)CC(c2ccc(F)cc2)C1 (stereo unspecified),x,x,x,8.7,x
NC(=O)[C@H](Cc1cc2ccccc2s1)NC(=O)[C@@H]1CC2(CC(c3cccc(NC(=O)[C@@H]4CCC(=O)N4)c3)=NO2)CN1C(=O)/C=C/c1c(F)cccc1Cl (stereo partly specified),75.1,32.7*,2.2,x,x
C#CCOCCOCCOCCNc1nc(N2CCN(C(=O)Cn3cc(CCCCN)nn3)CC2)nc(N2CCN(C(=O)C(CCCCN)n3cc(CCC(=O)O)nn3)CC2)n1 (stereo unspecified),x,x,x,17.5,x
NC(=S)N/N=C/c1coc2ccc(Br)cc2c1=O,-5.2,x,38.3*,x,18.6
SMILES,Mtb bLac sens,RecA splice inh,PfHsp40 yeast,Mtb hypoxia rep,CCHFV vOTU inh
CCn1nnc(-c2ccccc2NC(=O)c2ccc(-n3cnnn3)cc2)n1,7.7,-1.3,71.3*,7.3,8.8
CC(C)c1[nH]nc2c1C(c1cccc(OC(=O)N3CCOCC3)c1)C(C#N)=C(N)O2 (stereo unspecified),-1.6,44.8*,-0.9,x,-1.2
COC(=O)C(CC(C)C)NCc1cccc(CNC(CC(C)C)C(=O)OC)c1 (stereo unspecified),x,x,x,-6.3,x
O=C(NC1CSCC1=NO)c1ccccc1 (stereo unspecified),x,x,x,-2.6,x
CC(=O)N1c2c(cc(Br)cc2S(=O)(=O)N2CCN(c3ccccn3)CC2)CC1C (stereo unspecified),u,-3.8,52.5*,8.3,-3.6
CCOC(=O)c1c(N2C(=O)CC(Sc3ccccc3C(=O)O)C2=O)sc2c1CCCC2 (stereo unspecified),-5.0,7.9,41.0*,12.5,15.4
COC(=O)c1c(NC(=O)CSc2nnc(CNc3ccc(Cl)cc3)o2)sc(C)c1C,-7.5,-27.1,50.7*,5.8,13.6
Cc1ccc(-c2[nH]nc3c2C(c2ccoc2)C(C#N)=C(N)O3)cc1C (stereo unspecified),7.4,92.3*,0.2,6.5,x
NC(=O)CCN(C(=O)c1cccc(S(=O)(=O)N2CCc3ccccc32)c1)c1ccccc1,7.0,x,46.6*,3.1,-5.1
S=c1[nH]nc(-c2ccccn2)n1N=Cc1ccco1,x,x,x,-12.6,x
Cc1cc(C)c[n+](-c2[nH]c(=O)sc2C=NN=C(N)[S-])c1,x,x,x,2.6,x
Cc1nc2ccc(NC(=O)c3ccco3)cc2nc1C,-3.2,0.2,0.2,0.4,0.0
C=CCc1cccc(C=NNC(=O)CCC(=O)Nc2ccc(C)cc2)c1O,x,x,x,3.0,x
CCOc1ccc(C(C)NC(=S)NCc2ccc(F)cc2)cc1 (stereo unspecified),-2.3,2.0,5.4,7.3,-2.4
Cc1cc(C)cc(N2C(=O)NC(=O)C(=Cc3cc(C)n(C)c3C)C2=O)c1,x,x,x,0.0,x
CCOc1ccc(C(Nc2cccnc2)c2cc(Cl)c3cccnc3c2O)cc1 (stereo unspecified),-5.2,3.6,91.5*,5.8,4.0
COc1ccc(NC(=O)CCC(=O)NN=Cc2ccc([N+](=O)[O-])s2)cc1,x,x,x,1.1,x
CCOC(=O)C1C2COc3ccc(Cl)cc3C2N2C(=O)CN(Cc3ccc(F)cc3)C(=O)[C@@]12C (stereo partly specified),x,x,x,3.0,x
Oc1cccc(/C=N/N(Cc2ccccc2)c2ccccc2)c1,22.6,x,345.1*,x,5.2
Nc1ccc2nc(CN3CCOCC3)[nH]c2c1,2.8,41.9*,-1.5,1.3,-3.1
CCCc1ccc(Oc2cn[nH]c2-c2ccc(O)cc2O)cc1,6.3,13.7,181.5*,-3.7,3.9
Cc1ccc(C(=O)Nc2ccc3ccccc3n2)cc1,-0.8,3.7,-0.1,4.8,3.0
COc1ccc(O)c(C(=O)CC(=O)c2ccccc2C)c1,87.8,11.3,314.2*,1.9,-6.1
Oc1ccc(C=NC2CCCCC2)c(O)c1,5.0,1.7,35.3*,-0.8,11.4
